Hits are enriched below; roughly 11% of the tested compounds scored in any of these assays.
MCF10A rerep = A quantitative high throughput screen for small molecules that induce DNA re-replication in MCF 10a normal breast cells | AID 624296, 2012 | hit rate 2.9% among 350,000 | MCF 10A DNA re-replication, Hoechst nuclear intensity, 48 h | Potency, µM (series often up to 46.1 µM), inactives show top-dose activity, positive = re-replication, actives largely listed as activators; also: potency is read from the fitted curve at half-maximal effect; % of control where 0% means no effect; nearly all actives have a fitted effect of over 50% in size
RORgamma inh = qHTS for inhibitors of ROR gamma transcriptional activity | Drosophila S2 Gal4-RORgamma UAS-luciferase reporter, 20 h | hit rate 5.4% among 310,000 | Potency, µM (series often up to 53.6 µM), for the others: top-dose activity change, negative = inhibition, most hits filed as inhibitors | Nuclear receptor ROR-gamma (Mus musculus), P51450 | AID 2551, 2010; also: potency is read from the fitted curve at half-maximal effect; % is scaled to controls: 0 for no effect and ±100 for the full control effect; nearly all actives have a fitted effect of over 60% in size
Target sequence (P51450 whole entry, looked up, the tested form may be a part): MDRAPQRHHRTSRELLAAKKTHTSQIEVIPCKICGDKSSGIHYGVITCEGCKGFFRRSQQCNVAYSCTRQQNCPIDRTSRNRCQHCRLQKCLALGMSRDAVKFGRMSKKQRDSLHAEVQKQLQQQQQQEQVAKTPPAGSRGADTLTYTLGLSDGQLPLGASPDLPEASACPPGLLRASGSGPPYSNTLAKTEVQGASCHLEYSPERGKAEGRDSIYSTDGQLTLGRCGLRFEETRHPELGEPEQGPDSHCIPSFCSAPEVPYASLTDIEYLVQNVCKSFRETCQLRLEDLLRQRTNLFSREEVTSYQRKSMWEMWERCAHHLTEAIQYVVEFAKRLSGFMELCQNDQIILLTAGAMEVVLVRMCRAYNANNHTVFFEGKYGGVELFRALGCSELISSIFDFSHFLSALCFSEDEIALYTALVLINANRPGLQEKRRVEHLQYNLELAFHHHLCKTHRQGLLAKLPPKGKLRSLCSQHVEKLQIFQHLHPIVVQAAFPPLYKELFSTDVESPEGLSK
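Read-out: Photinus luciferase luminescence; inhibitors lower reporter signal. Insect Schneider cells with Gal4-ROR gamma fusion under metallothionein promoter, UAS reporter; 700 uM final copper sulfate induction, 20 hr, ambient temperature.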
SW480 rereplic = A quantitative high throughput screen for small molecules that induce DNA re-replication in SW480 colon adenocarcinoma cells. SW480 DNA re-replication, Hoechst DNA content imaging, 48 h. Potency, µM (highest dose often 46.1 µM), for inactives: at the highest dose re-replication activation, hits mostly activators. hit rate 1.8% among 340,000; also: potency is read from the fitted curve at half-maximal effect; % of control where 0% means no effect; nearly all actives have a fitted effect of over 55% in size
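Treated cells incubate 48 hr (37 C, 5% CO2), are stained 40 min with Hoechst, and nuclear fluorescence is enumerated; a rise in nuclei with high DNA signal marks re-replication.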
VP16 counter = VP16 counterscreen qHTS for inhibitors of ROR gamma transcriptional activity. hit rate 3.5% among 310,000. Drosophila S2 Gal4-VP16 UAS-luciferase, luminescence, 20 h. Potency, µM (doses to about 53.6 µM), for inactives: top-dose activity, negative = inhibition, actives largely listed as inhibitors. AID 2546, 2010;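 also: Gal4-VP16 expression switched on by copper sulfate through the metallothionein promoter; potency is read from the fitted curve at half-maximal effect; % is scaled to controls: 0 for no effect and ±100 for the full control effect; nearly all actives have a fitted effect of over 50% in size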
IL1B secr inh = qHTS for Inhibitors of Inflammasome Signaling: IL-1-beta AlphaLISA Primary Screen; activity change, % at 57.5 µM; THP-1 LPS/ATP IL-1B secretion, AlphaLISA, 16 h; hits give low values; hit rate 4.7% among 360,000; AID 743279, 2014; in the data active = activity change below about -50%; inconclusive = mostly about -30% to -49%; also: % is scaled to controls: 0 for no effect and ±100 for the full control effect
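Secreted IL-1B measured by AlphaLISA bead assay after 16 h compound exposure of THP-1 cells; compounds (final up to 57.5 uM) added 1 h before LPS (250 ng/mL) and ATP (1.25 mM) stimulation; lower signal means less secretion.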
An asterisk follows results filed as active. Unless noted, calls follow the shape of the dose curve; as a rule, active = well fitted curve in the direction sought with a large enough effect; inconclusive = small, poorly fitted or top-dose-only effect, or another doubt; inactive = no such curve, though single readings can be large; an effect the other way counts as inactive or inconclusive.

How did Cc1cnc(CN2CCCC(C(=O)c3ccc4c5c(cccc35)CC4)C2)[nH]1 (centres undefined) do in these assays?
MCF10A rerep: inconclusive; RORgamma inh: 11.2µM*; SW480 rereplic: -0.5%; VP16 counter: -26.1%; IL1B secr inh: -26.4

What do the screens show for `CCCCN(C)c1c(C)nc2ccc(C(=O)NCc3ccc4c(c3)OCO4)cn12`?
IL1B secr inh: -11.8

What do the screens show for `Cc1ccc(S(=O)(=O)Nc2cccc3ccc(C)nc23)cc1`?
RORgamma inh: 3.16µM*; VP16 counter: inconclusive

What do the screens show for `COc1ccc(C(=O)N2CCCCC2c2cc(C(=O)Nc3cccc(C#N)c3)no2)cc1` (centres undefined)?
IL1B secr inh: -11.9

Results for COc1cccc(NC(=O)c2cccc(C(=O)Nc3cccc(OC)c3)n2)c1 ?
MCF10A rerep: -2.4%; RORgamma inh: 11.4%; SW480 rereplic: -8.6%; VP16 counter: -12.4%; IL1B secr inh: 0.0

What do the screens show for `Cc1onc(-c2c(F)cccc2Cl)c1C(=O)NC(=S)NC1CCSC1=O` (centres undefined)?
MCF10A rerep: inconclusive; RORgamma inh: 7.08µM*; SW480 rereplic: 0.1%; VP16 counter: 7.08µM*; IL1B secr inh: -6.6

Results for Cc1ccc(C(=O)NCC(=O)N/N=C/c2cccs2)cc1[N+](=O)[O-] ?
MCF10A rerep: -0.3%; RORgamma inh: -32.1%; SW480 rereplic: -22.0%; VP16 counter: 1.2%; IL1B secr inh: -20.3

What do the screens show for `Cc1ccc(NC(=S)c2ccccc2)cc1`?
MCF10A rerep: -3.4%; RORgamma inh: 11.2µM*; SW480 rereplic: 1.1%; VP16 counter: inconclusive; IL1B secr inh: inconclusive

Results for O=C(Nc1nc(-c2ccc3c(c2)OCO3)cs1)C1COc2ccccc2O1 (centres undefined) ?
MCF10A rerep: -1.3%; RORgamma inh: inconclusive; SW480 rereplic: -2.8%; VP16 counter: -3.7%; IL1B secr inh: -21.3

Results for COc1ccc(S(=O)(=O)N2CCC(C(=O)NCc3ccncc3)CC2)cc1OC ?
MCF10A rerep: -1.0%; RORgamma inh: 11.8%; SW480 rereplic: inconclusive; VP16 counter: 3.8%; IL1B secr inh: 7.3

What do the screens show for `CCCc1ccc(C(C)NC(=S)NC2CCCCC2)cc1` (centres undefined)?
MCF10A rerep: 21.0%; RORgamma inh: 2.51µM*; SW480 rereplic: inconclusive; VP16 counter: 3.55µM*; IL1B secr inh: 0.0

How did CCO/C=C/C(O)(CNC(=O)c1ccc(C(C)(C)C)cc1)C(F)(F)F (centres undefined) do in these assays?
MCF10A rerep: inconclusive; RORgamma inh: -85.4%; SW480 rereplic: inconclusive; VP16 counter: 20µM*; IL1B secr inh: -1.6

What do the screens show for `CNC(=S)N/N=C/c1cc(C)n(-c2ccc(Cl)c(Cl)c2)c1C`?
MCF10A rerep: inconclusive; RORgamma inh: 0.794µM*; SW480 rereplic: 8.5%; VP16 counter: 4.47µM*; IL1B secr inh: -8.3

Results for CCN(CC)c1ccc(S(=O)(=O)N2CCOCC2)cc1NC(=O)COC(=O)/C=C/c1ccc(C)o1 ?
MCF10A rerep: inconclusive; SW480 rereplic: -11.4%; IL1B secr inh: inconclusive

What do the screens show for `CC(C)C1S/C(=N/N=C/c2ccco2)NC1=O` (centres undefined)?
MCF10A rerep: 8.9%; RORgamma inh: 0.199µM*; SW480 rereplic: -0.3%; VP16 counter: 3.16µM*; IL1B secr inh: 18.3

How did CCN1CCN(C(c2cccs2)C(C)NC(=S)Nc2cc(C)ccc2C)CC1 (centres undefined) do in these assays?
MCF10A rerep: 9.0%; RORgamma inh: inconclusive; SW480 rereplic: -9.8%; VP16 counter: -17.7%; IL1B secr inh: -8.0

Results for O=C(N/N=C/c1c(Cl)[nH]c2ccccc12)c1ccc2c(c1)OCCO2 ?
MCF10A rerep: -4.4%; RORgamma inh: -0.8%; SW480 rereplic: -132.7%; VP16 counter: -4.9%; IL1B secr inh: -56.9*

Results for COC(=O)CSc1nc(C)c(C(=O)Nc2ccccc2C)c(-c2ccc(Cl)cc2)c1C#N ?
MCF10A rerep: 9.0%; RORgamma inh: 1.1%; SW480 rereplic: 13.3%; VP16 counter: 1.3%; IL1B secr inh: -75.7*

Results for CC1CCCCC1NC(=O)c1ccncc1 (centres undefined) ?
MCF10A rerep: 3.2%; RORgamma inh: inconclusive; SW480 rereplic: 18.4µM*; VP16 counter: -0.4%; IL1B secr inh: 21.1

Results for CCN1CCN(CCCNC(=O)c2ccc(/C=C3/Sc4ccccc4N(Cc4ccccc4F)C3=O)cc2)CC1 ?
MCF10A rerep: 14.6µM*; RORgamma inh: inconclusive; SW480 rereplic: 16.4µM*; VP16 counter: inconclusive; IL1B secr inh: inconclusive

What do the screens show for `O=C(Nc1ccccc1[N+](=O)[O-])OCC=Cc1ccccc1`?
IL1B secr inh: -54.1*

Results for Clc1cccc(-c2sc(Nc3ccccc3)n[n+]2-c2ccccc2)c1Cl ?
MCF10A rerep: 4.5%; RORgamma inh: 14.1µM*; SW480 rereplic: -1.0%; VP16 counter: inconclusive; IL1B secr inh: -0.4

Results for Cc1nn(Cc2noc(C(=O)NC3CCC(C)CC3)n2)c(C)c1Br (centres undefined) ?
MCF10A rerep: -0.9%; RORgamma inh: 12.2%; SW480 rereplic: -0.7%; VP16 counter: -10.9%; IL1B secr inh: 10.1

Results for COc1cccc(C(=O)Nc2nc3ccccc3s2)c1 ?
MCF10A rerep: 6.1%; RORgamma inh: 12.6µM*; SW480 rereplic: inconclusive; VP16 counter: 14.1µM*; IL1B secr inh: 0.0

Results for CCn1ncc([N+](=O)[O-])c1C(=O)Nc1ccc(C)c(C)c1 ?
MCF10A rerep: 9.3%; RORgamma inh: -0.1%; SW480 rereplic: -5.3%; VP16 counter: 0.3%; IL1B secr inh: -12.5

How did C[C@@H]1OC(OC2C(OC3CC[C@@]4(C)C5CC=C6C7CC(C)(C)CC[C@@]7(C(=O)O)CCC6(C)C5(C)CCC4[C@]3(C)CO)OCC(O)C2O)C(O)C(O)C1O (some centres undefined) do in these assays?
RORgamma inh: -34.0%; VP16 counter: -28.3%

How did COc1ccccc1S(=O)(=O)Cc1ccc(C(=O)N2CCN(c3cccc(Cl)c3)CC2)o1 do in these assays?
MCF10A rerep: 14.6µM*; RORgamma inh: -47.3%; SW480 rereplic: inconclusive; VP16 counter: -5.5%; IL1B secr inh: 13.6

Screens: PubChem BioAssay, National Center for Advancing Translational Sciences (NCATS)
